Consider 22 compounds from PubChem BioAssay (Tox21).

Assay [1] in a line: qHTS assay to identify small molecule antagonists of the androgen receptor (AR) signaling pathway using the MDA cell line in the presence of 0.5 nM R1881 - cell viability counter screen (AID 1259242). Further: nearly all actives have a fitted effect of over 45% in size. Further: potency means the concentration at half of the fitted maximal effect. The method in brief:
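Human breast carcinoma MDA-kb2 cells, cultured without CO2, receive compounds alongside 0.5 nM (final) R1881 agonist. After 16 hr at 37C, viability is taken as live-cell protease signal.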
Background: qHTS replaces the single test concentration by a dilution series.

Assay [2] can be described thus: qHTS assay to identify small molecule HDAC inhibitors (AID 1259364). Further: potency means the concentration at half of the fitted maximal effect.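 Further: wild-type HCT-116 cells with endogenous class I/II HDAC activity; nearly all actives have a fitted effect of over 45% in size.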 In a few lines: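 After a 2 hr compound incubation (37C, 5% CO2), HCT-116 cells seeded at 1,500/well the day before received HDAC-Glo reagent; signal read as luminescence after 30 min at room temperature.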
Assay [3] in a line: qHTS assay to identify small molecule HDAC inhibitors - cell viability counter screen (AID 1259365). Further: series mostly up to about 92 µM; nearly all actives have a fitted effect of over 50% in size. In a few lines:
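Luminescence from CellTiter-Glo, developed 30min at room temperature, reports viability of wild-type HCT-116 cells treated 2hr with compounds at 37 C and 5% CO2 after overnight plating.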

Assay [4] can be described thus: qHTS assay to identify small molecule agonists of the sonic hedgehog signaling (Shh) pathway (AID 1259368; calls by dose curve;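 further: NIH/3T3-derived 3T3Gli1-Luc cells carrying a stable Gli1-driven firefly luciferase reporter; series mostly up to about 92 µM; nearly all actives have a fitted effect of over 15% in size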). The method in brief: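 Stable NIH/3T3 Gli1-Luc reporter clone; 24 hr cpd exposure after a 4 hr settling period; luminescence endpoint.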
Assay [5] has as its target Estrogen receptor (Homo sapiens) (UniProt P03372). As to the kind of experiment: qHTS assay to identify small molecule antagonists of the estrogen receptor alpha (ER-alpha) signaling pathway using the BG1 cell line in the presence of 0.1 nM 17-beta-estradiol (AID 1259244). Further: nearly all actives have a fitted effect of over 50% in size. Further: potency means the concentration at half of the fitted maximal effect. In a few lines:
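Seeding of stripped-serum-adapted VM7Luc4E2 cells, 24 h attachment, compound transfer, then 0.1 nM final 17beta-estradiol; after 22 h incubation, ONE-Glo reagent and luminescence reading.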

A short description of assay [6]: qHTS assay to identify small molecule agonists of the sonic hedgehog signaling (Shh) pathway - cell viability counter screen (AID 1259366). Further: nearly all actives have a fitted effect of over 50% in size. In a few lines: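 Cytotoxicity counter screen run in the same wells as the Shh reporter assay. NIH/3T3 cells carrying a Gli1 response element–driven luciferase were treated with DMSO-dissolved compounds for 24hr, and live-cell protease activity was measured with CellTiter-Fluor.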

Assay [7] can be described thus: qHTS assay to identify small molecule antagonists of the sonic hedgehog signaling (Shh) pathway - cell viability counter screen (AID 1259367). Further: nearly all actives have a fitted effect of over 55% in size. The method in brief:
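CellTiter-Fluor signal in conditioned medium-stimulated 3T3 Gli1-Luc cells, 23 hr compound exposure, 37C.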

Assay [8] has as its target Androgen receptor (Homo sapiens) (UniProt P10275). The assay is described as follows: qHTS assay to identify small molecule antagonists of the androgen receptor (AR) signaling pathway using the MDA cell line in the presence of 0.5 nM R1881 (AID 1259243). Further: potency means the concentration at half of the fitted maximal effect; nearly all actives have a fitted effect of over 50% in size. In a few lines:
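Cells: MDA-kb2 (MMTV-luc). Stimulus: 0.5 nM R1881. Time: 16 hr, 37C, no CO2. Detection: ONE-Glo luminescence after 30 min at RT.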

Assay [9] is described as follows: qHTS assay to identify small molecule phospholipidosis (PLD) inducers (AID 1259344; active means well fitted curve in the direction sought with a large enough effect; an effect the other way counts as inactive or inconclusive). The method in brief: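 Accumulated phospholipid, stained red by LipidTOX during 24 h compound treatment of HepG2 cells at 37 C, is quantified from images as pit number and intensity, normalised per cell using Hoechst-stained nuclei.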

A number with no mark means an inactive call. Results filed as inconclusive are left out. Calls of active or inactive are those of the source. Unless noted, the call rests on the fitted dose curve; in most records, active means well fitted curve in the direction sought with a large enough effect in the repeat runs; inconclusive means weak or mixed curves; inactive means no such curve, though single readings can be large; an effect the other way counts as inactive or inconclusive.

Estrogen receptor (Homo sapiens), sequence (P03372 whole entry, looked up): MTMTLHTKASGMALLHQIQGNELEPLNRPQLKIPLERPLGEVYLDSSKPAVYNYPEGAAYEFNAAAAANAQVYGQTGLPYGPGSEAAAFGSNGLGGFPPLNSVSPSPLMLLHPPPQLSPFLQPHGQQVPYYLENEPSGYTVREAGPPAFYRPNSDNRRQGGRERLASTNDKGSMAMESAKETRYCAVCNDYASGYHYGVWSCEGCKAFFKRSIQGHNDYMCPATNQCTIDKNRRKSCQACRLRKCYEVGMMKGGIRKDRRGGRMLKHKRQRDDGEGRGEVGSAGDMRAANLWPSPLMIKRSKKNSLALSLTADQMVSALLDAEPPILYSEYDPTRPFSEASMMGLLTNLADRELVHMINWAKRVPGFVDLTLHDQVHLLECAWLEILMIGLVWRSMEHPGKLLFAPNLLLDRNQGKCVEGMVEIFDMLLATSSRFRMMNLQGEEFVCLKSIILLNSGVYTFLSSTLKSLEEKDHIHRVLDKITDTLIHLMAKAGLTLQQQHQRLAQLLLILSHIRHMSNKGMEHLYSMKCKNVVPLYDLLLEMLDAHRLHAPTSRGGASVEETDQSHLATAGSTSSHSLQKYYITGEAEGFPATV
Androgen receptor (Homo sapiens), sequence (P10275 whole entry, looked up): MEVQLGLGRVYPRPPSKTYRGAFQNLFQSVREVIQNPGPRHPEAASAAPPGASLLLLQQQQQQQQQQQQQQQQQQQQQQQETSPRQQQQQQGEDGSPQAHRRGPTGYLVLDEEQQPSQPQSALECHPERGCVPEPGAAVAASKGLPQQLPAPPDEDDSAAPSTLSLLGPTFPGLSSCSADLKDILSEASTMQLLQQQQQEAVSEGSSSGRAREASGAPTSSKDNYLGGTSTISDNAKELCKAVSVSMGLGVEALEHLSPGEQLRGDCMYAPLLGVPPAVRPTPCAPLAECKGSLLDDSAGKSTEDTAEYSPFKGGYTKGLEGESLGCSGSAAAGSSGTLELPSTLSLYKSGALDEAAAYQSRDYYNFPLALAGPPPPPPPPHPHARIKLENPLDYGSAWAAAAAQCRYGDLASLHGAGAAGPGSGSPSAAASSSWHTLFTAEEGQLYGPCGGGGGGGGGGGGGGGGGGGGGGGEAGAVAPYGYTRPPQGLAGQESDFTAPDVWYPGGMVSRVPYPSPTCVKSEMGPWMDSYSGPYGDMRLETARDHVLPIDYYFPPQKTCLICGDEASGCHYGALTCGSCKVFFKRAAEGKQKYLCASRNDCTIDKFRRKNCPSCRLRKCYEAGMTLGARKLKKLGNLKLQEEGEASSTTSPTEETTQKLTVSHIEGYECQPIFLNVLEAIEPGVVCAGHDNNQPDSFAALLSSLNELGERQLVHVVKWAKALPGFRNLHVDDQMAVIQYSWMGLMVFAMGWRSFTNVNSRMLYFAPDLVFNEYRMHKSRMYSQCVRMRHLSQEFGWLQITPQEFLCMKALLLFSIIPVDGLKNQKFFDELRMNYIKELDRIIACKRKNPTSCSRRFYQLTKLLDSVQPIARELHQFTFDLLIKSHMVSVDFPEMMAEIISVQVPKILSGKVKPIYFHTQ

As for `Cc1occc1C(=O)Nc1ccc(C(=O)N2CCC(F)(F)/C(=C\C(=O)N3CCC(N4CCCCC4)CC3)c3ccccc32)cc1`, the Potency entry in assay [1], in [2], in [3] and in assay [4] was “inactive” in each case.
`CCCCC(CC)C(=O)OCCOCCOCCOCCOC(=O)C(CC)CCCC` (stereo not drawn): the Potency result in [1], in [5], in [2], in assay [3], in [6] and in [7] was “inactive” each time. Moreover, in [4], the Potency entry was “inactive”.
Take `CC(C)C(=O)O`: the Potency entry in assay [1], in [5], in [2], in [3], in [6] and in assay [7] was “inactive” in each case. For the same compound, the Potency entry in [4] is “inactive”.
For `OCCSc1ccccc1`, the Potency entry in [1], in [5], in [2], in assay [3], in assay [6] and in assay [7] was “inactive” each time. For the same compound, the Potency result in [4] is “inactive”.
On to `NC(=O)N(O)[C@@H]1COc2cc(OCc3ccccc3)ccc21`, for which the Potency entry in assay [1], in assay [3], in assay [6] and in assay [4] was “inactive” throughout. In addition, the Potency in assay [5] is 43.3 µM (active); in assay [2] it was 1.72 µM (active).
Consider `Fc1ccccc1[C@@H](F)COC1CCC(Nc2ncnc3[nH]ncc23)CC1` (stereo partly drawn), for which, in assay [8], the Potency was 15.4 µM (active). In addition, the Potency entry in [2], in [3], in [6] and in assay [4] was “inactive” in each case.
Turning to `Cc1cc(C(=C2C=CC(=Nc3ccc(S(=O)(=O)O)cc3S(=O)(=O)O)C=C2)c2ccc(Nc3ccc(S(=O)(=O)O)cc3)cc2)ccc1N`, the Potency entry in [1], in [5], in [2], in assay [3], in assay [7] and in assay [4] was “inactive” throughout.
In the case of `Nc1ccc(C(=O)OCCCOC(=O)c2ccc(N)cc2)cc1`, the Potency entry in [1], in [2], in assay [3], in assay [6], in [7] and in assay [4] was “inactive” each time.
For `NC(=O)Nc1ccc(Cl)c(Cl)c1`, the Potency result in assay [1], in assay [2], in [3], in assay [6], in assay [7] and in assay [4] was “inactive” in each case.
On to `CO[C@@]12[C@H](COC(N)=O)C3=C(C(=O)C(C)=C(N)C3=O)N1C[C@@H]1N[C@@H]12`, for which the Potency result in assay [1], in assay [2], in assay [3] and in assay [4] was “inactive” each time. Besides, the compound was called inactive in assay [9].
As to `CCCCN(CCCC)C(=S)SSC(=S)N(CCCC)CCCC`, the Potency result in assay [1], in [5], in assay [2], in assay [3], in assay [7] and in [4] was “inactive” throughout.
On to `NC(=O)N(O)[C@@H]1C=C[C@H](Oc2cccc(Oc3ccc(F)cc3)c2)C1`, for which the Potency result in [1], in assay [2], in assay [3], in assay [7] and in [4] was “inactive” each time.
In the case of `CCn1nc(C)c2c1C(=O)NCC(c1ccc(O)cc1)=N2`, the Potency result in [1], in [5], in assay [2], in assay [3], in assay [6] and in assay [7] was “inactive” throughout.
Take `Cc1nccn1-c1ccc(Sc2cccc(C3(C(N)=O)CCOCC3)c2)cc1`: the Potency in assay [5] is 3.06 µM (active). In addition, the Potency result in assay [3], in assay [6], in assay [7] and in [4] was “inactive” each time.
In the case of `CCCCCC=CCC=CCCCCCCCC(=O)OCC`, the Potency entry in assay [1], in assay [5], in assay [2], in assay [3], in assay [6] and in [7] was “inactive” throughout. The Potency result in assay [4] is “inactive”. In addition, the outcome in assay [9] was inactive.
Take `CC(=O)Nc1ccccc1C`: the Potency result in assay [1], in assay [5], in assay [2], in [3], in assay [7] and in assay [4] was “inactive” throughout.
Turning to `CO[Si](C)(OC)OC`, the Potency entry in [1], in assay [5], in assay [2], in assay [3], in [6] and in assay [7] was “inactive” each time. In addition, in assay [4], the Potency entry was “inactive”.
For `CCCCC(CC)CNCC(CC)CCCC` (stereo not drawn), the Potency entry in assay [1], in [2], in [3], in assay [6], in assay [7] and in [4] was “inactive” throughout.
As for `C(=C\c1ccccc1)/CN1CCN(C(c2ccccc2)c2ccccc2)CC1`, the Potency entry in [1], in assay [2], in [3], in assay [6], in assay [7] and in [4] was “inactive” each time.
With `CCOC(=O)OCC`, the Potency entry in [1], in assay [5], in assay [2], in assay [3], in assay [6] and in [7] was “inactive” each time.
On to `CC(C)OCC1CO1` (stereo not drawn), for which the Potency entry in assay [1], in [5], in assay [2], in assay [3] and in assay [4] was “inactive” throughout.
`CCc1nn(CCCN2CCN(c3cccc(Cl)c3)CC2)c(=O)n1CCOc1ccccc1`: the Potency was 26.6 µM (active) in assay [1] and 11.9 µM (active) in assay [5]. For the same compound, the compound was classed as inactive in assay [9]. In addition, the Potency entry in [2], in assay [3], in [6], in [7] and in assay [4] was “inactive” in each case.
